Data published in PubChem BioAssay (EPA / NIEHS).
Active and inactive are the calls of the source. How the source made its calls: active means hit-call score of the fitted dose curve at least 0.9, where 1 is the maximum; inactive means score below 0.9.

read-out: Paternally Expressed 10 (PEG10), PEG10 (gene 23089); experiment: LTEA_HepaRG_PEG10: Life Technologies and Expression Analysis (LTEA) Assay for Paternally Expressed 10 (PEG10) using HepaRG (AID 2283520); conditions: mRNA level, 48 h; actives raise or lower the signal;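 on AC50: PEG10 transcript by qRT-PCR normalised to ACTB GAPDH and POLR2A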
Experimental: LTEA_HepaRG is a cell based, multiplexed-readout assay that uses HepaRG, a human liver cell line, with measurements taken at 48 hours after chemical dosing on a 96-well plate.LTEA_HepaRG_PEG10 is one of 102 assay component(s) measured in the LTEA HepaRG cell culture assay. It is a marker of Cell proliferation, survival, death.Data from the assay component LTEA_HepaRG_PEG10 was analyzed into 1 endpoint. This assay endpoint, LTEA_HepaRG_PEG10, was analyzed with bidirectional fitting relative to DMSO as the negative control and baseline of activity. Using a type of inducible reporter, measures of mRNA induction for gain or loss-of-signal activity can be used to understand regulation of transcription factor activity. To generalize the intended target to other relatable targets, this assay endpoint is annotated to the dna binding intended target family, where the subfamily is xenobiotic metabolism.
A total of 1060 chemcials from the ToxCast library were tested in eight-point concentration-response experiments. Cell culture and cytotoxicity assays were conducted at Thermo Fisher Scientific's Custom Services facility (Madison, WI). A single lot of human HepaRG cells (Thermo Fisher Scientific, Frederick, MD) was used for the cell culture experiments. 96-well format collagen type I coated plates of human HepaRG cells were prepared using established methods. Briefly, cryopreserved HepaRG cells were thawed, plated at a density of approximately 100,000 cells/well in HepaRG Thaw, Plate, and General Purpose media (HPRG770, Thermo Fisher Scientific), and incubated for 48 hours. 0.5% DMSO was selected as vehicle control to balance the requisite need of DMSO in HepaRG cultures to maintain differentiation (for example, baseline metabolism, proportions of hepatocytes vs. cholangiocytes), while enabling further hepatic receptor pathway activation (for example, PXR and CAR) in response to chemical exposure. 48 hours after plating, the culture medium was replaced with HepaRG Serum-Free Incudtion Media. Cells were exposed to each test chemical in duplicate and maintained in CO2 incubators for another 48 hours. Chemical plates were thawed to room temperature and 200x concentrations of treatment groups were prepared. 8-point conentration-reponse curves were made with the highest exposure at 100 uM, followed by half-log dilutions, all in 0.5% DMSO. Each test plate contained variouse controls, induction positive controls (1mM phenobarbital), cytotoxicity positive controls ([…] aflatoxin B1), vehicle controls (0.5% DMSO), and total lysis controls (0.5% DMSO). Cell morphology images were taken using an Essen IncuCyte FLR automated microscope, with six 96-well plates imaged in about 24 minutes. Images were captured and exported and JPEG files. Spent culture media was transfered to black-well plates for the LDH assay, and remaining media was sorted at -80 C for later use. Cells were treated with RLT buffer and frozen until shipped for gene expression analysis. Total RNA was isolated from the cell suspension in 75 uL of Buffer RLT (Qiagen, Germantown, MD 20874) by Quintiles/Expression Analysis (Durham, NC) using a custom isolation procedure. Total RNA from each plate well was transferred to a preamplification plate. Fluidigm's 96.96 Dynamic ArrayTM (Fluidigm, Amsterdam, the Netherlands) technology was used for gene expression analyses by quantitative reverse transcription polymerase chain reaction (qRT-PCR, performed by Quintiles/Expression Analysis, Durham, NC)89. Standard TaqManTM Assays (Applied Biosystems/ThermoFisher Scientific, Foster City, CA) were used to assess the expression of 93 genes selected based on their selectivity and sensitivity to important hepatic receptors known to be modulated by environmental chemicals; importance in human hepatocyte functionality; and hepatotoxicity. […]

SMILES | outcome | AC50
CC(COc1ccc(Oc2ccccc2)cc1)Oc1ccccn1 (stereo not given) | inactive | 
CCOP(=S)(OCC)Oc1ccc([N+](=O)[O-])cc1 | inactive | 
COP(=O)(OC)OC(Br)C(Cl)(Cl)Br (stereo not given) | inactive | 
CON=C(C(=O)OC)c1ccccc1CON=C(C)c1cccc(C(F)(F)F)c1 | inactive | 
CCCOc1nn(C(=O)NS(=O)(=O)c2ccccc2C(=O)OC)c(=O)n1C | inactive | 
CC[C@H](C)[C@H]1O[C@]2(C=C[C@@H]1C)C[C@@H]1C[C@@H](C/C=C(\C)[C@@H](O[C@H]3C[C@H](OC)[C@@H](O[C@H]4C[C@H](OC)[C@@H](NC)[C@H](C)O4)[C@H](C)O3)[C@@H](C)/C=C/C=C3\CO[C@@H]4[C@H](O)C(C)=C[C@@H](C(=O)O1)[C@]34O)O2 |  | 13.3 µM (active)
COc1cc(OC)nc(Sc2cccc(Cl)c2C(=O)O)n1 | inactive | 
CCOP(=S)(OCC)Oc1cc(C)nc(C(C)C)n1 |  | 50 µM (active)
Cc1nn(-c2cc(NS(C)(=O)=O)c(Cl)cc2Cl)c(=O)n1C(F)F | inactive | 
CCc1cnc(C2=NC(C)(C(C)C)C(=O)N2)c(C(=O)O)c1 (stereo not given) | inactive | 
CCOP(=S)(OCC)Oc1ccc2c(C)c(Cl)c(=O)oc2c1 |  | 13.2 µM (active)
COP(=O)(OC)SCn1c(=O)oc2cc(Cl)cnc21 |  | 62.4 µM (active)
CCCCSP(=O)(SCCCC)SCCCC | inactive | 
COP(=O)(OC)C(O)C(Cl)(Cl)Cl (stereo not given) | inactive | 
CSc1nc(NC(C)C)nc(NC(C)C)n1 |  | 22.5 µM (active)
CN(C)NC(=O)CCC(=O)O | inactive | 
CCCCN(CC)c1c([N+](=O)[O-])cc(C(F)(F)F)cc1[N+](=O)[O-] | inactive | 
CCOP(=S)(OCC)OC(Cl)C(Cl)(Cl)Cl (stereo not given) | inactive | 
CC1=NNC(=O)N(/N=C/c2cccnc2)C1 | inactive | 
CCOC(=O)COc1cc(-c2nn(C)c(OC(F)F)c2Cl)c(F)cc1Cl | inactive | 

SMILES | outcome | AC50
CNC(=O)ON=C(C)SC | inactive | 
CNC(=O)Oc1cccc2c1OC(C)(C)O2 | inactive | 
CCC(CC)Nc1c([N+](=O)[O-])cc(C)c(C)c1[N+](=O)[O-] |  | 50 µM (active)
C=C(C)[C@H]1Cc2c(ccc3c2O[C@@H]2COc4cc(OC)c(OC)cc4[C@@H]2C3=O)O1 |  | 0.173 µM (active)
CCCSP(=O)(OCC)Oc1ccc(Br)cc1Cl (stereo not given) | inactive | 
COc1cccc(C(=O)NN(C(=O)c2cc(C)cc(C)c2)C(C)(C)C)c1C | inactive | 
CCNc1nc(Cl)nc(NC(C)(C)C#N)n1 |  | 26.5 µM (active)
CNC(=O)ON=C(SC)C(=O)N(C)C | inactive | 
CC(C)[C@H](C(=O)O[C@H](C#N)c1cccc(Oc2ccccc2)c1)c1ccc(Cl)cc1 |  | 30.3 µM (active)
COc1ccc(C(=CC(=O)N2CCOCC2)c2ccc(Cl)cc2)cc1OC |  | 4.02 µM (active)
CCc1cccc(CC)c1N(COC)C(=O)CCl | inactive | 
C#CC(C)(C)NC(=O)c1cc(Cl)cc(Cl)c1 |  | 50 µM (active)
N#CSCSC#N | inactive | 
CC(C)=CC1C(C(=O)OCN2C(=O)C3=C(CCCC3)C2=O)C1(C)C (stereo not given) | inactive | 
CN(C)[C@@H]1C(=O)C(C(N)=O)=C(O)[C@@]2(O)C(=O)C3=C(O)c4c(O)cccc4[C@@](C)(O)[C@H]3[C@H](O)[C@@H]12 | inactive | 
CC(C1CC1)C(O)(Cn1cncn1)c1ccc(Cl)cc1 (stereo not given) | inactive | 
CCCOCC(=Nc1ccc(Cl)cc1C(F)(F)F)n1ccnc1 |  | 28.3 µM (active)
C[N+]1(C)CCCCC1 | inactive | 
CCCSP(=O)(OCC)SCCC | inactive | 
CSc1nnc(C(C)(C)C)c(=O)n1N | inactive | 
